27 compounds from PubChem BioAssay (Tox21) can be followed below.

Results filed as inconclusive are left out. A number with no mark means an inactive call. Activity calls are given as the source filed them. Unless noted, calls come from the whole dose curve.

Assay [1] is described as follows: qHTS assay to identify small molecule agonists of the vitamin D receptor (VDR) signaling pathway - cell viability counter screen (AID 743224; active = well fitted curve in the direction sought with a large enough effect in the repeat runs; an effect the other way counts as inactive or inconclusive; note: nearly all actives have a fitted effect of over 50% in size; note: potency is the fitted concentration of half-maximal effect; for activity change, negative = cytotoxicity: series mostly up to about 63 µM; % is set by controls: 0 for no effect and ±100 for the full control effect). The method, boiled down: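 Viability is measured in the same wells as the VDR-bla reporter assay: after 16 h compound treatment and 2 h substrate loading, CellTiter-Glo is added and luminescence read 30 min later.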
In general terms: qHTS replaces the single test concentration by a dilution series.

Assay [2] is described as follows: qHTS assay to identify small molecule antagonists of the vitamin D receptor (VDR) signaling pathway - cell viability counter screen (AID 743225; active = well fitted curve in the direction sought with a large enough effect in the repeat runs; an effect the other way counts as inactive or inconclusive; note: % is set by controls: 0 for no effect and ±100 for the full control effect; nearly all actives have a fitted effect of over 50% in size). The method, boiled down:
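Viability counter screen run in the same wells as the beta-lactamase reporter assay: HEK 293T VDR-UAS-bla cells, 16 h compound exposure at 37C with 3 nM (final) 1-alpha,25-dihydroxyvitamin D3. CellTiter-Glo luminescence, 30 min, room temperature.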

Assay [3] is described as follows: qHTS assay to identify small molecule agonists of the NFkB signaling pathway - cell viability counter screen (AID 1159515). For activity, negative = cytotoxic: series mostly up to about 61 µM; % is set by controls: 0 for no effect and ±100 for the full control effect. Note: nearly all actives have a fitted effect of over 55% in size. Note: potency is the fitted concentration of half-maximal effect. The method, boiled down:
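Multiplexed viability readout: after the 5 hr compound exposure and 1.5 hr FRET substrate step, CellTiter-Glo reagent went into the same NFkB-bla ME-180 wells; ATP luminescence was measured after 30 min at room temperature.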

Assay [4] can be described thus: qHTS assay to identify small molecule agonists of the endoplasmic reticulum stress response signaling pathway (AID 1159516; active = well fitted activation curve with a large enough effect in the signal ratio in the repeat runs, not every such curve was filed as active; the % refers to the signal ratio; note: % is set by controls: 0 for no effect and ±100 for the full control effect). In a few lines:
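Tox21 10K library screened in quantitative HTS format on ESRE-bla HeLa cells, a beta-lactamase reporter under ER stress response element control; 5 hr treatment, FRET read.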

A short description of assay [5]: qHTS assay to identify small molecule agonists of the endoplasmic reticulum stress response signaling pathway - cell viability counter screen (AID 1159517). Note: nearly all actives have a fitted effect of over 50% in size. Note: potency is the fitted concentration of half-maximal effect. The method, boiled down: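 CellTiter-Glo was added to wells already read for beta-lactamase FRET, and luminescence was recorded 30 min later. Cells: ESRE-bla HeLa, 1,500 per well, compound exposure 5 hr at 37 C.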

A short description of assay [6]: qHTS assay to identify small molecule antagonists of the retinoid-related orphan receptor gamma (ROR-gamma) signaling pathway - cell viability counter screen (AID 1159520; active = well fitted curve in the direction sought with a large enough effect in the repeat runs; an effect the other way counts as inactive or inconclusive; note: nearly all actives have a fitted effect of over 50% in size; note: potency is the fitted concentration of half-maximal effect). The method, boiled down: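 Tet-on ROR gamma CHO cells (1,000/well) were plated 4 hr, given compounds in DMSO for 2 hr at 37 C, then induced with 1 uM final doxycycline for 16 hr. Viability was read as ATP by CellTiter-Glo luminescence after 30 min.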

The target in assay [7] is Nuclear receptor ROR-gamma (Homo sapiens) (UniProt P51449). The assay can be described thus: qHTS assay to identify small molecule antagonists of the retinoid-related orphan receptor gamma (ROR-gamma) signaling pathway (AID 1159521; active = well fitted curve in the direction sought with a large enough effect in the repeat runs; an effect the other way counts as inactive or inconclusive; note: nearly all actives have a fitted effect of over 50% in size; note: potency is the fitted concentration of half-maximal effect). The method, boiled down: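 Luminescence readout (ONE-Glo, 30 min RT) after 16 h doxycycline induction; loss of signal scored as antagonism. CHO cells with TET-inducible RORγ and RORE-LUC reporter; compounds added 2 h before 1 uM final doxycycline.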

Assay [8] in a line: qHTS assay to identify small molecule agonists of the AP-1 signaling pathway (AID 1159526). Note: % is set by controls: 0 for no effect and ±100 for the full control effect.
The target in assay [9] is Retinoic acid receptor RXR-alpha (Homo sapiens) (UniProt P19793). Put plainly: qHTS assay to identify small molecule agonists of the RXR signaling pathway (AID 1159527). Note: % is set by controls: 0 for no effect and ±100 for the full control effect; nearly all actives have a fitted effect of over 35% in size. The method, boiled down:
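Agonist mode; 9-cis retinoic acid positive control. HEK 293T UAS-bla reporter cells, 2% charcoal-stripped FBS, 16 hr compound exposure at 37 C/5% CO2. LiveBLAzer B/G FRET substrate 2 hr RT; ex 405, em 460/530 nm.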

Assay [10] can be described thus: qHTS assay to identify small molecule agonists of the AP-1 signaling pathway - cell viability counter screen (AID 1159525). Note: nearly all actives have a fitted effect of over 55% in size. The method, boiled down: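 ME-180 AP-1-bla, 2500 cells/well, Opti-MEM + 0.5% dialyzed FBS; overnight 37 °C; cpd 15-pt titration, 5 h 37 °C; CellTiter-Glo 30 min RT; luminescence read; normalised to TOAB and DMSO controls.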

Retinoic acid receptor RXR-alpha (Homo sapiens), sequence (P19793 whole entry, looked up): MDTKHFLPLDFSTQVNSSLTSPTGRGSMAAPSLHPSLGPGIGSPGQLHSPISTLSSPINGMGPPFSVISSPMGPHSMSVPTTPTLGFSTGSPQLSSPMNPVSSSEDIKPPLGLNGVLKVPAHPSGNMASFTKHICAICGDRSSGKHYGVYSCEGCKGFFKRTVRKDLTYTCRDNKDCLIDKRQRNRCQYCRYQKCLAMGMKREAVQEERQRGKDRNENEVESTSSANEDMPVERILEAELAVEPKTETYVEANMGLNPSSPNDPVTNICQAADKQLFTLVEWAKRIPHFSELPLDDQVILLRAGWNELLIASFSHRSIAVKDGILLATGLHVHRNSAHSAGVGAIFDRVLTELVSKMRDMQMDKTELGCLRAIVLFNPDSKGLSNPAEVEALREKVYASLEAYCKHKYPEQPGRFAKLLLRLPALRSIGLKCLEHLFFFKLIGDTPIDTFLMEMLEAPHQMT

Consider `Nc1ccc(S(=O)(=O)Nc2ccccc2)cc1`, for which the Potency entry in assay [1], in assay [2], in [3], in [4], in [5] and in [6] was “inactive” each time. For the same compound, the Potency result in [7], in assay [8] and in assay [9] was “inactive” in each case.
Consider `COc1ccc(C(=O)N2CCN(CC(=O)N3CCOCC3)CC2)cc1`, for which the Potency result in assay [1], in assay [2], in [3], in [4], in assay [5] and in [6] was “inactive” in each case. The Potency result in assay [7] and in [8] was “inactive” throughout.
As to `CN(C)CCOC(c1ccccc1)c1ccc(Br)cc1` (stereo unspecified), the Potency entry in assay [2], in [3], in [4], in [5], in assay [6] and in assay [7] was “inactive” each time. Further, the Potency entry in assay [10] is “inactive”.
In the case of `C[C@@H]1C[C@H]2O[C@@]3(O[C@@H]2C(C)(C)O)[C@H](O)[C@@]2(C)[C@@H]4CC[C@H]5C(C)(C)[C@@H](O[C@@H]6OC[C@@H](O)[C@H](O)[C@H]6O)CC[C@@]56C[C@@]46CC[C@]2(C)[C@@H]13`, the Potency entry in assay [2], in assay [3], in assay [4], in assay [5], in assay [6] and in assay [7] was “inactive” in each case. Besides, the Potency result in assay [10] was “inactive”.
For `NC(N)=NCCC[C@H](N)C(=O)O`, the activity change, negative = cytotoxicity is -0.114% [at 5.95 µM] in assay [1] and -7.79% [at 6.95 µM] in assay [5]. In [2], the viability change, negative = cytotoxic was -1.77% [at 6.95 µM]. For the same compound, the activity, negative = cytotoxic in assay [3] was 7.11% [at 6.95 µM]. Also, the activation in assay [4] was 0.874% [at 6.95 µM]; in assay [8] it was 2.4% [at 6.97 µM]; in assay [9], 7.8% [at 6.98 µM]. The activity, negative = cytotoxicity in [6] is 0.0529% [at 8.39 µM]. Further, in [7], the activity change, negative = inhibition is -5.21% [at 8.39 µM].
In the case of `CN(Cc1ccc(C(C)(C)C)cc1)Cc1cccc2ccccc12`, in assay [3], the Potency was 21.3 µM (active). In addition, the Potency result in assay [4], in assay [5], in assay [6] and in [7] was “inactive” each time.
As for `CCCCC(CC)CN1C(=O)C2C3C=CC(C3)C2C1=O` (stereo unspecified), the Potency result in assay [3], in assay [4], in [5], in [6] and in assay [7] was “inactive” each time.
Turning to `O=C(O)C1(C(=O)O)CCC1.[NH2-].[NH2-].[Pt+2]`, the Potency result in [1], in assay [2], in assay [3], in [4], in assay [5] and in [6] was “inactive” each time. Moreover, the Potency result in [7], in assay [8] and in assay [9] was “inactive” throughout.
In the case of `O=C(O)c1ccccc1Cl`, the Potency result in assay [1], in assay [2], in assay [3], in assay [4], in assay [5] and in assay [6] was “inactive” in each case. Moreover, the Potency entry in assay [10], in assay [8] and in assay [9] was “inactive” each time.
Consider `O=CC1CC=CCC1` (stereo unspecified), for which the Potency result in assay [1], in assay [2], in assay [3], in assay [4], in [5] and in assay [6] was “inactive” in each case. Further, the Potency result in assay [10], in assay [8] and in assay [9] was “inactive” each time.
For `C/C=C(/C(=C/C)c1ccc(OC(C)=O)cc1)c1ccc(OC(C)=O)cc1`, the Potency entry in assay [2], in assay [3], in assay [4], in assay [5], in [6] and in assay [7] was “inactive” throughout.
Consider `CCCCCCCCCCCc1ccccc1`, for which the Potency entry in assay [1], in assay [2], in assay [3], in assay [4], in assay [5] and in assay [6] was “inactive” throughout. Besides, the Potency result in assay [10], in assay [8] and in assay [9] was “inactive” in each case.
With `CN1CCN(C(c2ccccc2)c2ccccc2)CC1`, the Potency entry in [2], in assay [3], in assay [4], in assay [5], in assay [6] and in assay [7] was “inactive” each time. Also, the Potency entry in assay [9] was “inactive”.
Take `Nc1ccc([N+](=O)[O-])c(C(F)(F)F)c1`: the Potency entry in assay [1], in assay [2], in assay [3], in [4], in [5] and in [6] was “inactive” each time. In addition, the Potency result in assay [10], in assay [8] and in assay [9] was “inactive” each time.
For `C=C(C)C(=O)OCCO`, the Potency result in [1], in assay [2], in assay [3], in assay [4], in assay [5] and in assay [6] was “inactive” each time. Moreover, the Potency result in assay [10], in assay [8] and in [9] was “inactive” throughout.
With `C=CC1CC2C=CC1C2` (stereo unspecified), the Potency result in assay [1], in [2], in assay [3], in [4], in assay [5] and in [6] was “inactive” in each case. For the same compound, the Potency entry in assay [10], in [8] and in assay [9] was “inactive” in each case.
On to `CCCCCCOC(=O)NC(=N)c1ccc(NCc2nc3cc(C(=O)N(CCC(=O)OCC)c4ccccn4)ccc3n2C)cc1`, for which the Potency in assay [1] was 29.8 µM (active); in [3], 19 µM (active); in assay [5] it was 21.3 µM (active); in assay [7], 11.9 µM (active). For the same compound, the Potency entry in assay [4] and in assay [6] was “inactive” in each case.
As for `CC(C)=CCC/C(C)=C/CC/C(C)=C/CO`, in assay [1], the Potency was 49 µM (active). In addition, the Potency entry in [2], in assay [3], in assay [4], in assay [5], in assay [6] and in assay [7] was “inactive” each time.
Take `CNCCCCOc1ccccc1Cc1ccccc1`: the Potency entry in assay [3], in assay [4], in assay [5], in assay [6] and in assay [10] was “inactive” in each case.
For `CCC(C)(C)CC`, the Potency result in assay [2], in assay [3], in assay [4], in assay [5], in assay [6] and in [7] was “inactive” each time. Further, in [9], the Potency entry is “inactive”.
With `CN(C)CCN(Cc1ccsc1)c1ccccn1`, the Potency result in assay [1], in [2], in assay [3], in [4], in [5] and in [6] was “inactive” each time. Further, the Potency entry in assay [10], in [8] and in [9] was “inactive” in each case.
As for `O=C(O)C(S)C(S)C(=O)O` (stereo unspecified), the Potency entry in [1], in assay [2], in [3], in assay [4], in assay [5] and in assay [6] was “inactive” throughout. Further, the Potency result in [10], in assay [8] and in assay [9] was “inactive” in each case.
Regarding `CCOC(=O)Cc1cccc2ccccc12`, the Potency result in assay [1], in [2], in assay [3], in assay [4], in [5] and in [6] was “inactive” each time. In addition, the Potency result in [10], in [8] and in [9] was “inactive” each time.
In the case of `CCCCCCCCCCO[C@@H]1O[C@H](CO)[C@@H](O)[C@H](O)[C@H]1O`, the Potency result in assay [3], in [4], in assay [5], in assay [6], in [10] and in assay [8] was “inactive” throughout.
Take `O=C1C(O)=C(O)C(=O)C(O)=C1O`: the Potency entry in [1], in assay [2], in [3], in assay [4], in assay [5] and in assay [6] was “inactive” each time. Further, the Potency entry in [10], in [8] and in assay [9] was “inactive” throughout.
For `C#C[C@]1(O)CC[C@H]2[C@@H]3CCc4cc(OC5CCCC5)ccc4[C@H]3CC[C@@]21C`, the Potency entry in [1], in assay [4] and in assay [5] was “inactive” in each case. Also, the Potency was 21.3 µM (active) in assay [3], 29.8 µM (active) in assay [6] and 10.6 µM (active) in [7].
Take `CC1CCC(=O)C1=O` (stereo unspecified): the Potency result in assay [3], in [4], in [5], in assay [6], in [10] and in assay [8] was “inactive” throughout. The Potency result in assay [9] was “inactive”.
